# Experimental data from PubChem BioAssay AID1671190 (National Center for Advancing Translational Sciences (NCATS), 2021).
# Hit rate of the full screen: of about 580,000 compounds, about 6,100 (1.1%) were called active. About 15% were inconclusive and are not listed. For the sample, actives were picked, then their nearest neighbours and some compounds at random. A number with no mark means an inactive call. Calls follow the shape of the dose curve; as a rule, active = well fitted inhibition curve with a large enough effect; inconclusive = small, poorly fitted or top-dose-only effect, or another doubt; inactive = no such curve, though single readings can be large or run the other way.
# Molecular target: Polyunsaturated fatty acid lipoxygenase ALOX12 (Homo sapiens) (UniProt P18054)
# Sequence (P18054 whole entry, looked up): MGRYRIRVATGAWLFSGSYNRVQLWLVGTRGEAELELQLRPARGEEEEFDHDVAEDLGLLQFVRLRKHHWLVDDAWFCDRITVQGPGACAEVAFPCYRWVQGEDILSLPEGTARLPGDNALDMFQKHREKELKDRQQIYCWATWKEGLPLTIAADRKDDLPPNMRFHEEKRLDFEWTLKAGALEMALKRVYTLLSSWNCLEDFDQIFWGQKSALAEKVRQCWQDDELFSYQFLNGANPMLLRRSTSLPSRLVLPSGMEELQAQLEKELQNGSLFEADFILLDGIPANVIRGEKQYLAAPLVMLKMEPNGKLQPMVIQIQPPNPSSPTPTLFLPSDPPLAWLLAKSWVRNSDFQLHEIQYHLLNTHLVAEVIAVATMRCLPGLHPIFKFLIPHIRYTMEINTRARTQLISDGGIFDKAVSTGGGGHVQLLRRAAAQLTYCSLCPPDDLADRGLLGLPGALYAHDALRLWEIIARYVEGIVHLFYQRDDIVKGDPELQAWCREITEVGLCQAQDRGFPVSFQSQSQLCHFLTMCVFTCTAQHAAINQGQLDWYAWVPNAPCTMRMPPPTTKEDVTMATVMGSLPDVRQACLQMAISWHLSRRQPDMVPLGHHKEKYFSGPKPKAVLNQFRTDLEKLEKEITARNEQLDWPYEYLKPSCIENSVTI
# Experiment: Primary qHTS assay for inhibitors of human arachidonate 12S-lipoxygenase (ALOX12): Round 2
# Conditions: purified 12hLO, xylenol orange hydroperoxide absorbance; series mostly up to 108 µM; activity change, negative = inhibition: at the top concentration
# Summary of the method: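 Hydroperoxide product was detected by ferrous iron/xylenol orange as the 573 to 405 nm absorbance ratio. Arachidonic acid at 40 uM (final) was turned over for 30 min at room temperature by 150 nM human 12hLO, pH 7.0 Hepes buffer, after 15 min compound preincubation.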
# % is scaled to controls: 0 for no effect and ±100 for the full control effect; potency is read from the fitted curve at half-maximal effect.
Compound,"activity change, negative = inhibition",Potency
Cc1nc2sc(C(=O)OCC(=O)Nc3cccc(C(F)(F)F)c3)c(C)c2c(=O)[nH]1,-13.1%,
CCn1nnc(NC(=O)c2cc3ccccc3cc2OC)n1,-19.5%,
CN(c1ccccc1)c1cc(=O)c2ccnc(Nc3cccc([S+](C)(=O)[O-])c3)c2o1,,56.2 µM (active)
CCOc1ccc(NC(=O)Nc2ccc(CN3CCOCC3)cc2)cc1,-0.148%,
O=C([C@@H]1C[C@H](F)CN1C(=O)Nc1cc(F)cc(F)c1)N1CCCCC1,5.28%,
O=C(CSc1nc2ccccc2nc1N1CCCCC1)Nc1cccc(Br)c1,56.1%,
Cc1cnc(C)n1CCN,43.7%,
CC(C)(CNC(=O)c1ccccc1)CNC(=O)c1ccccc1,3.22%,
COc1ccc(S(=O)(=O)Nc2nc3ccccc3nc2Nc2cccc(C)c2)cc1,0.128%,
CCc1ccc(N2CC(O)=C(c3nc4ccccc4c(=O)[nH]3)C2=N)cc1,-5.65%,
O=C(c1ccc2c(c1)OCO2)N1CCC2(C1)C(=O)Nc1ccccc12 (stereo not given),5.73% [at 6.33 µM],
Cc1cnc(-c2ccccc2)n1CCNC(=O)CCC1CCCC1,7.92%,
CC1CC(C)(C)NC(=S)N1CCC(=O)N1CCN(Cc2ccccc2)CC1 (stereo not given),-2.83%,
Cc1ccc(-c2nc(SCc3ccc(Br)cc3)n3[nH]c(=O)cc3n2)cc1,,31.6 µM (active)
CCNc1ncc(CN2CCN(c3cccc(C(F)(F)F)c3)CC2)cn1,51.7%,
Cc1ccc(C)c(NC(=O)N2CCCC2c2ccco2)c1 (stereo not given),1.15%,
O=C(O/N=C1\CCCc2oc3c(c21)CCCC3)c1ccc(Cl)c(Cl)c1,9.98%,
CCOc1cc2[nH]c(=S)n(Cc3ccc(C(=O)N4CCN(C)CC4)cc3)c(=O)c2cc1OCC,2.11%,
CCN(CC1COc2ccccc2O1)S(=O)(=O)N1CCOCC1 (stereo not given),8.61%,
COc1ccc(N2C(=O)C(C)(C)CS2(=O)=O)cc1S(=O)(=O)Nc1ccc(F)c(Cl)c1,1.34%,
O=C(Nc1cnc(-c2cccc(Cl)c2)nc1)c1ccc(F)cc1,33.3%,
COC(=O)CC(NC(=O)c1ccc2c(c1)OCCO2)c1ccc(F)cc1 (stereo not given),-18.7%,

Compound,"activity change, negative = inhibition",Potency
Cc1cc2ccccc2n1CC(=O)Nc1ccc(Oc2ccccc2)cc1,-0.868%,
CC(=O)SC(CC(=O)c1ccccc1)c1ccccc1 (stereo not given),6.08%,
CCc1c(C(=O)O)csc1C,4.31%,
CCn1nc(C(=O)N(C)Cc2cnn(-c3ccccc3)c2)c2ccccc2c1=O,44.5%,
O=C(CSc1nnc(-c2ccccc2)c2ccccc12)c1ccc2c(c1)OCCCO2,,44.7 µM (active)
CCN(CC(=O)NC(=O)NCC(C)C)C1CC1,19.4%,
Cn1ccnc1CNCC1(COc2ccc(C(F)(F)F)cn2)C[C@@H](O)[C@@H](O)C1 (stereo not given in full),41%,
COc1ccc(-c2cn(-c3ccc(C)cc3)c(=O)n2CC(=O)Nc2ccc(OC)c(OC)c2)cc1,-3.1%,
C=CCc1ccc(OCC(O)CN2CCN(Cc3ccccc3)CC2)c(OC)c1 (stereo not given),-23.6%,
CC1(C)N=C(SCc2ccccc2Cl)c2ccccc2N1,-9.25%,
COc1ccc(OC2CN(Cc3cccn3C)C2)cc1,5.21% [at 12.5 µM],
CC(C)COC(=O)/C(C#N)=C\c1c[nH]c2ccccc12,-52.5%,
Nc1nc(COC(=O)c2ccc(OC(F)F)cc2)nc2ccccc12,32.2%,
CCCCCCCC1CCC(c2ccc(-c3ccc(CCCC)cn3)cc2)CC1 (stereo not given),8.25%,
CC1(c2ccccc2)N(Cc2ccccc2F)C(=O)OC12CCN(Cc1c[nH]c3ccccc13)CC2 (stereo not given),,28.2 µM (active)
Cc1ccc(C2C=C(c3ccc(Cl)cc3)Nc3nc(NC(=O)CCC(=O)O)nn32)cc1 (stereo not given),39.4%,
Cc1nn(-c2ccc(F)cc2)c(Oc2ccccc2F)c1CCC(=O)NCC1CCCO1 (stereo not given),48.6%,
O=C(Nc1cc(F)ccc1F)c1cc(C2CC2)nn1-c1ccccc1,28.5%,
COC(=O)c1ccccc1NS(=O)(=O)c1ccc2c(c1)CCCN2C(C)=O,-8%,
Cc1cccc(NC(=S)NCCc2ccc(F)cc2)c1C,,39.8 µM (active)
COc1ccc(NC(=O)[C@@H]2C[C@@H](c3ccc(F)cc3)N(CCOc3ccccc3)C2)cn1,,31.6 µM (active)
CNCCC(F)(F)F,,15.8 µM (active)

Compound,"activity change, negative = inhibition",Potency
CO/N=C(/C(=O)N[C@@H]1C(=O)N2C(C(=O)O)=C(Cn3nnc(C)n3)CS[C@H]12)c1csc(N)n1,-8.52% [at 22.9 µM],
CCCNC(=O)CC1COCCN1C(=O)CCc1c(C)nc(=O)[nH]c1C (stereo not given),4.55%,
O=C(O)c1cc(-c2ccc3ccccc3n2)nc2ccc3ccccc3c12,2.92%,
O=C(NC1CC1)c1ccccc1OCC1CCCN(Cc2ccncc2F)C1 (stereo not given),57.2%,
CCOc1cc(C2/C(=C(/O)c3ccc(S(=O)(=O)N4CCCCC4)cc3)C(=O)C(=O)N2CCOC)ccc1O (stereo not given),-11.4%,
CC(C)CNC(=S)NC(=O)c1ccc(Cl)cc1,,8.91 µM (active)
COc1ccc(Cl)cc1NC(=O)/C(C#N)=C/c1coc2ccc(Cl)cc2c1=O,-20.8%,
CCN(c1ccc(NC(=O)c2cnc3ccccc3n2)cc1)C(C)C,-1.28%,
CCOC(=O)c1cccc(NC(=O)c2cc(S(=O)(=O)N3CCCC(C)C3)cn2C)c1 (stereo not given),-5.94%,
COc1ccc(Cl)cc1C(=O)OCCOc1ccccc1F,26.4%,
CC(NS(=O)(=O)c1ccc(F)cc1Cl)C(=O)N1CCCC1 (stereo not given),1.67%,
COc1ccc(C(=O)/C(C#N)=C\c2ccccc2OC(F)F)cc1,-60.9%,
O=C(CSc1ncccn1)N1CCCC1,12%,
O=S(=O)(NC1CC1)c1ccc2c3c(cccc13)CC2,8.58%,
COc1ccc(C2NC(=O)C(=O)/C2=C(\O)c2ccc(Cl)cc2)cc1OC (stereo not given),,28.2 µM (active)
C[N+]1(CCNC(=O)/C=N/O)CCCCC1,,6.31 µM (active)
COC(=O)c1ccc(C(=O)OC(C)C(=O)C23CC4CC(CC(C4)C2)C3)cc1 (stereo not given),8.3%,
CC(=O)N(c1ccc2oc(=O)sc2c1)S(=O)(=O)c1ccc(C)cc1,,8.91 µM (active)
CC(C(=O)NC1CCS(=O)(=O)C1)N1C(=O)/C(=C/c2ccc(Cl)cc2)SC1=S (stereo not given),,35.5 µM (active)
COc1cccc(CNC(=O)Cn2c(=O)oc3cc(S(=O)(=O)N4CCCCC4)ccc32)c1,-2.03%,
CC(C)Oc1ccc(C(O)(CC[N+](C)(C)C)C2CCCCC2)cc1 (stereo not given),,11.2 µM (active)
